As a reminder, the inhibition is the drop in the measured response relative to a control, in per cent.

“And” between values parts separate entries of the source, which are not always exact repeats. Equal entries are not always repeated. The campaign covered roughly 77,000 compounds. About 4,600 (6%) were called active. Inconclusive results (about 1%) are left out. The entries come from a sample that favours actives as a whole. A number with no mark means an inactive call.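 How the source made its calls: active means mean inhibition above about 93%, with at least 55% of replicates each passing it (limit read from the data, passing the limit was not always enough); inconclusive means only one of those two conditions holds; inactive means neither condition holds.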

The assay in a line: T. cruzi intracellular proliferation inhibitors, primary screen, cell-based, beta-gal Tulahuen parasites, NIH3T3 host, luminescence (AID 624255). Conditions: T. cruzi beta-gal in NIH3T3, GalScreen luminescence, 90 h; at 8.34 µM; hits give high values.
As for `COc1cccc(S(=O)(=O)N(C)C[C@H]2Oc3cc(C#CCN(C)C)ccc3S(=O)(=O)N([C@H](C)CO)C[C@H]2C)c1`, the inhibition is 75.2%. The value for `O=C(Cc1ccccn1)NCC[C@H]1CC[C@@H](NS(=O)(=O)c2ccc(F)cc2)[C@H](CO)O1` was 13.9%. The value for `COc1cccc(NC(=O)N(C)C[C@H]2Oc3ncc(C4=CCCCC4)cc3C(=O)N([C@H](C)CO)C[C@H]2C)c1` was -8.07%. In the case of `C[C@@H]1CN([C@@H](C)CO)S(=O)(=O)c2ccc(-c3cccc(F)c3)cc2O[C@@H]1CN(C)S(=O)(=O)c1ccccc1` it was 117% (active); in that of `COc1ccc(S(=O)(=O)Nc2ccc3c(c2)CC(=O)N([C@H](C)CO)C[C@@H](C)[C@H](CN(C)S(=O)(=O)c2c(C)noc2C)O3)cc1`, -5.62%; in that of `C[C@@H]1CN([C@H](C)CO)S(=O)(=O)c2ccc(-c3ccccc3)cc2O[C@@H]1CN(C)C(=O)C1CC1`, 84.2%.

On to `CO[C@@H]1CN(C)C(=O)c2cc(NS(=O)(=O)c3cn(C)cn3)ccc2OC[C@@H](C)NC[C@H]1C`, for which the inhibition was -12.5%. In the case of `C[C@H]1CN([C@@H](C)CO)S(=O)(=O)c2ccc(C3=CCCC3)cc2O[C@H]1CN(C)Cc1cccc(C(=O)O)c1` it was 18.6%.

Turning to `CCC(=O)Nc1ccc2c(c1)C(=O)N(C)[C@@H]1CC[C@@H](CC(=O)N[C@@H](C)c3ccccc3)O[C@@H]1CO2`, the inhibition was 29.7%. On to `C[C@H](CO)N1C[C@H](C)[C@H](CN(C)Cc2ccccc2)Oc2ncc(-c3ccccc3)cc2C1=O`, for which the inhibition is 23.4% and 14.8%. The value for `CN1C(=O)c2cc(NC(=O)c3cnccn3)ccc2OC[C@@H]2O[C@@H](CC(=O)N[C@H]3CCN(Cc4ccccc4)C3)CC[C@H]21` was 109% (active); that for `C/C=C/c1ccc([C@H]2[C@@H](CNC(C)C)N(c3nc(CC)cs3)[C@H]2CO)cc1` was 100% (active); that for `C[C@H](NC(=O)C[C@H]1CC[C@H]2[C@@H](COC[C@H](O)CN2C(=O)Nc2cc(Cl)cc(Cl)c2)O1)c1ccccc1` was 20.2%. The value for `COc1ccccc1S(=O)(=O)Nc1ccc2c(c1)C(=O)N(C)C[C@H](OC)[C@H](C)CN[C@H](C)CO2` was 9.95%. The value for `O=C(NCC1CC1)[C@@H]1[C@@H](CO)[C@@H]2Cn3c(ccc(-c4ccncc4)c3=O)[C@H]1N2Cc1nccs1` was 32.5%; that for `COc1ccc(S(=O)(=O)Nc2ccc3c(c2)CC(=O)N([C@@H](C)CO)C[C@@H](C)[C@H](CN(C)S(=O)(=O)c2ccccc2)O3)cc1` was 0.553%; that for `CCCC#Cc1ccc([C@@H]2[C@H](CO)N3CCCCN(S(=O)(=O)c4ccccc4F)C[C@@H]23)cc1` was 37.8%. As to `O=C(CN1CCOCC1)N1CCCCN2[C@@H](CO)[C@H](c3ccc(-c4ccccc4)cc3)[C@@H]2C1`, the inhibition is 112% (active).

Source of the values: PubChem BioAssay AID624255 (Broad Institute, 2012).
